Data on 16 molecules can be found in PubChem BioAssay.

The source made the active and inactive calls.

Assay [1] can be described thus: A549 cell viability effects, profiling panel, calcein-AM fluorescence, 48 h, basal (AID 1162). As to conditions: higher = more signal.
The nature of assay [2]: adipocyte viability effects, profiling panel, cell-based, 3T3-L1 adipocytes, calcein-AM fluorescence, 48 h, basal (AID 1163). As to conditions: 3T3-L1 adipocytes viability, higher = more signal.
Assay [3] is described as follows: HepG2 cell viability effects, profiling panel, calcein-AM fluorescence, 48 h, basal (AID 1164). As to conditions: higher = more signal.
Assay [4] in a line: MM1S cell viability effects, profiling panel, calcein-AM fluorescence, 48 h, basal (AID 1165).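 Further: viability of MM1S multiple myeloma cells under basal unstimulated conditions.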 The conditions noted are these: higher = more signal.
The nature of assay [5]: basal RPMI8226 viability, no added stimulus, profiling panel, cell-based, calcein-AM fluorescence, 48 h, PK04 Diversity Set (AID 1166).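 Further: cells grown under basal conditions without added stimulus.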 The conditions noted are these: RPMI8226 myeloma viability, higher = more signal.
Assay [6] can be described thus: basal HepG2 mitochondrial membrane potential changes, profiling panel, cell-based, JC-1 fluorescence, 24 h, 100 nL compound (AID 1167). As to conditions: higher = more signal.
Assay [7] can be described thus: basal 3T3-L1 adipocyte mitochondrial potential changes, profiling panel, cell-based, JC-1 fluorescence, 3T3-L1 adipocytes, 24 h, 100 nL compound (AID 1168). The conditions noted are these: JC-1 mitochondrial fluorescence, higher = more signal, called active from +8 up or from −8 down.
A short description of assay [8]: basal RPMI8226 mitochondrial membrane potential changes, profiling panel, cell-based, JC-1 fluorescence, 24 h, 100 nL compound (AID 1169). As to conditions: RPMI8226 myeloma, JC-1 mitochondrial potential fluorescence, higher = more signal.
Assay [9] can be described thus: basal MM1S mitochondrial membrane potential changes, profiling panel, cell-based, JC-1 fluorescence, 24 h, 100 nL compound (AID 1170). As to conditions: higher = more signal.
Assay [10] in a line: A549 lung cancer cell viability effects, profiling panel, resazurin fluorescence, 24 h, PK04 Diversity Set (AID 1171). As to conditions: higher = more signal, called active from +8 up or from −8 down. On the technique in general: The colour change of resazurin is a common sign of viable cells or microbes.
Further: test concentration not given here.

On to `O=C(NCc1ccccc1)[C@@H]1c2ccccc2C(=O)N(C2Cc3ccccc3C2)[C@H]1c1ccc(CO)cc1`, for which the z-score is 0.365 in assay [1]; 0.363 in assay [2]; 0.291 in [3]; 0.0344 in assay [4]; -1.3 in assay [5]; 1.52 in assay [6]. The z-score was -0.508 (inactive) in [7], 0.0926 in assay [8], 0.458 in [9] and 0.791 (inactive) in assay [10].
Regarding `COCCCNC(=O)[C@@]1(CCS(=O)(=O)c2ccccc2)N=C(c2ccc(OCCCO)cc2)O[C@H]1c1ccccc1N=[N+]=[N-]`, the z-score in assay [1] was -0.196; in assay [2], 2.02; in assay [3] it was -0.43; in assay [4] it was 0.0021; in assay [5], -2.28; in assay [6] it was 0.4. In addition, the z-score is -0.636 (inactive) in assay [7], -0.938 in [8], -1.2 in assay [9] and 1.36 (inactive) in assay [10].
Take `CN(C)CCCCCCNC(=O)[C@@H]1C[C@@H]2C(=O)N[C@@H](CCCC[N+](C)(C)C)C(=O)N2[C@@H]1c1ccc(O)cc1`: the z-score in [1] is -0.974; in assay [2], 0.334; in assay [3] it was -0.646; in assay [4], -1.51; in assay [5] it was 0.131; in assay [6], -0.108. Moreover, the z-score in assay [7] is -0.302 (inactive); in assay [8], 0.185; in assay [9], -0.313; in [10], -0.994 (inactive).
Regarding `C=CCN(Cc1ccccc1)C(=O)C(c1cccs1)N(C(=O)/C=C\C(=O)O)c1ccc(CCOCCO)cc1` (stereo not given), the z-score in assay [1] is 0.631; in assay [2] it was 0.007; in assay [3], 0.97; in assay [4], 1.82; in [5], 0.526; in assay [6] it was 0.427. For the same molecule, the z-score in assay [7] was 0.319 (inactive); in assay [8], 0.697; in [9], -1.06; in assay [10], -0.52 (inactive).
For the molecule `CCOC(=O)C[C@H]1[C@H](OC(=O)c2ccc(C(=O)c3ccccc3)cc2)[C@@H](NC(=O)c2ccccc2)c2cc(OCCCO)ccc2N1C(=O)c1ccccc1`, the z-score was 0.223 in [1]; 1.05 in [2]; 0.496 in assay [3]; 0.358 in [4]; 0.17 in assay [5]; 0.601 in [6]. In addition, the z-score in [7] is 0.00705 (inactive); in assay [8] it was 0.892; in assay [9] it was 0.0929; in assay [10] it was 0.254 (inactive).
As to `O=C1NC(=O)C2C1C=CC(C(O)C=Cc1ccc([N+](=O)[O-])cc1)N2Nc1ccc(Cl)cc1Cl` (stereo not given), the z-score in [1] was -0.352; in [2], -0.122; in assay [3] it was -0.3; in [4], -1.47; in [5], -1.4; in assay [6], -0.5. Moreover, the z-score was -0.726 (inactive) in [7], -1.02 in [8], -0.873 in [9] and -0.428 (inactive) in assay [10].
`CC=CC(O)C1C=CC2C(=O)N(C)C(=O)C2N1N(c1ccccc1)c1ccccc1` (stereo not given): the z-score in [1] is -0.716; in assay [2], -1.7; in assay [3], -0.967; in assay [4], 0.13; in [5] it was 0.0318; in assay [6] it was -0.0443. The z-score is -0.149 (inactive) in [7], -0.372 in assay [8], -0.106 in [9] and -0.522 (inactive) in assay [10].
`CC(C)[C@@H](C(=O)O)n1cc(C2(O)CCCCC2)nn1`: the z-score in assay [1] is 0.566; in assay [2], 1.51; in assay [3], -0.294; in assay [4], 0.248; in assay [5] it was 0.215; in [6], 0.727. Further, the z-score is 0.639 (inactive) in assay [7], -0.302 in [8], -0.394 in assay [9] and 0.194 (inactive) in [10].
With `O=C1O[C@H](c2ccccc2)[C@H](c2ccccc2)N2[C@H]1[C@@H](C(=O)N1CCN(c3ncccn3)CC1)[C@]1(C(=O)Nc3ccc(C#CC4=CCCCC4)cc31)[C@H]2c1ccccc1OCCO`, the z-score in assay [1] is -1.02; in [2] it was 1.09; in assay [3] it was -0.769; in [4], -2.23; in assay [5] it was -1.72; in [6] it was -0.915. Also, the z-score was 2.88 (inactive) in [7], -1.18 in [8], -1.01 in assay [9] and -1.34 (inactive) in [10].
Take `CCCC=C(CCC)[C@@H](NS(=O)(=O)c1ccc(Cl)cc1)c1ccc(C(=O)OC)cc1`: the z-score was -1.18 in assay [1]; 0.391 in assay [2]; -0.845 in assay [3]; 0.48 in assay [4]; -0.595 in assay [5]; -1.07 in assay [6]. In addition, the z-score in [7] was -0.542 (inactive); in assay [8], -0.906; in assay [9], -0.98; in assay [10], 0.475 (inactive).
For `C[C@H]1C2[C@H](Cc3ccccc3)NC(=O)[C@]23C(=O)NCC(=O)N2CCC[C@H]2C(=O)NC/C=C/CCC/C=C/C3[C@@H]2O[C@]12C` (stereo not given in full), the z-score in assay [1] was 0.776; in assay [2] it was 1.42; in assay [3] it was -0.39; in assay [4] it was -0.37; in assay [5] it was -0.682; in assay [6], 0.624. Also, the z-score in assay [7] was 0.244 (inactive); in assay [8], -0.877; in assay [9], 1.41; in assay [10] it was -1.46 (inactive).
Consider `CS(=O)(=O)CCOC(=O)C1=CC(CCCO)=CC(c2ccc(CN3CCCC3)cc2)N(Cc2cccc(OC(F)(F)F)c2)C=C1C(=O)OCCS(C)(=O)=O` (stereo not given), for which the z-score in assay [1] was 0.75; in [2], 0.309; in assay [3], 1.81; in assay [4], -1.46; in assay [5], -0.697; in assay [6], 3.78. The z-score in assay [7] was -0.168 (inactive); in [8] it was -0.661; in assay [9], -0.935; in assay [10], 0.516 (inactive).
For the molecule `[N-]=[N+]=NCc1ccccc1C[C@@]1(C(=O)NCC(O)CO)N=C(c2ccc(OCCCO)cc2)O[C@@H]1c1ccccc1` (stereo not given in full), the z-score in assay [1] was -1.64; in assay [2], 0.195; in assay [3], -3.17; in assay [4], -3.22; in [5] it was -1.82; in assay [6], -2.54. The z-score in [7] was 1.67 (inactive); in [8] it was -1.12; in [9], -0.123; in assay [10] it was -1.01 (inactive).
As to `CO[C@H]1O[C@H](CO)[C@@H](OC(=O)Nc2ccc(Oc3ccccc3)cc2)[C@H](OC(=O)Nc2ccc3c(c2)OCO3)[C@@H]1OC(=O)Nc1ccc2c(c1)OCO2`, the z-score in assay [1] is -0.882; in assay [2], -0.132; in assay [3], -0.845; in assay [4], -2.21; in assay [5] it was -1.74; in [6], -0.594. Also, the z-score is 1.02 (inactive) in [7], -0.48 in assay [8], -0.751 in assay [9] and -1.29 (inactive) in [10].
In the case of `COc1ccc(C#Cc2ccc3c(c2)[C@]2(C(=O)N3)[C@H](c3ccc(O)cc3)N3[C@H](c4ccccc4)[C@H](c4ccccc4)OC(=O)[C@H]3[C@@H]2C(=O)N2CCc3cc(OC)c(OC)cc3C2)cc1`, the z-score is -0.258 in assay [1]; -0.817 in assay [2]; -0.0752 in [3]; -0.405 in assay [4]; -2.87 in assay [5]; -0.458 in assay [6]. The z-score in assay [7] was 2.25 (inactive); in assay [8] it was -0.727; in assay [9], -0.418; in assay [10], -0.565 (inactive).
For the molecule `O=C1C2C=CC(C(O)c3ccc(F)cc3)N(Nc3ccc([N+](=O)[O-])cc3)C2C(=O)N1c1ccccc1` (stereo not given), the z-score in [1] is -0.755; in assay [2], -0.376; in assay [3] it was 0.679; in [4] it was -0.06; in assay [5], -0.313; in [6] it was -0.382. Further, the z-score in assay [7] is -0.287 (inactive); in assay [8], -0.403; in [9] it was -0.977; in [10], 0.68 (inactive).
